Inconclusive results are not listed. Active and inactive are the calls of the source. Calls follow the shape of the dose curve; as a rule, active = well fitted inhibition curve with a large enough effect; inconclusive = small, poorly fitted or top-dose-only effect; inactive = flat fitted curve, though single readings scatter.

Here are results for 14 compounds from PubChem BioAssay (NCATS).

What all share (assay): qHTS profiling for inhibitors of Plasmodium falciparum proliferation (AID 504749); also: nearly all actives have a fitted effect of over 60% in size
Conditions in all cases: P. falciparum in erythrocytes, SYBR Green DNA, 72 h; series mostly up to 28.7 µM

For one test, the system named is DIV14. In short, it runs like this:
(§1)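 P. falciparum-infected erythrocytes (0.3% parasitemia, 2.5% hematocrit final) were exposed to compounds for 72 h at 37 C in 5% CO2, then lysed with SYBR Green buffer overnight at room temperature; parasite DNA fluorescence was normalized to artemisinin and DMSO controls.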

The test system of another test is DIV17. In short, it runs like this:
as §1

A further test deals with DIV30. Put shortly: as §1
The test system of the next test is Dd2. Put shortly:
as §1

Another test concerns ECU. In short, it runs like this: as §1
In the next test the test system is FAB9. Put shortly: as §1
The test system of the next test is GB4. In short, it runs like this: as §1
Another test has as its system HB3. Put shortly:
as §1

A further test relates to ICS. Put shortly:
as §1

The subject of another test is JCK. Put shortly: as §1
The test system of a further test is N140. In short, it runs like this:
as §1

For another test, the system named is P94_40. In short, it runs like this:
as §1

A further test deals with PAD. Put shortly:
as §1

A further test concerns PC15. In short, it runs like this:
as §1

For another test, the system named is PC26. Put shortly:
as §1

For a further test, the system named is PC49. In short, it runs like this: as §1
For another test, the system named is SC27B. In short, it runs like this: as §1
For the next test, the system named is TAB113. Put shortly:
as §1

The next test concerns P93_24. In short, it runs like this: as §1
The next test deals with TAB109. In short, it runs like this: as §1
Potency is read from the fitted curve at half-maximal effect.

In the case of `CC[N+]1(CCOC(=O)C(O)(c2ccccc2)c2ccccc2)CCCCC1`, the Potency entry in the test on DIV14, with DIV17, in the test with DIV30, with Dd2, in the test with ECU and in the test with FAB9 was “inactive” in each case. The Potency result with GB4, with HB3, in the test on ICS, in the test on JCK, with N140 and in the test on P94_40 was “inactive” throughout. The Potency entry with PAD, in the test on PC15, in the test on PC26, with PC49, in the test on SC27B and in the test with TAB113 was “inactive” throughout.

Consider `CN(C)[C@@H]1C(=O)C(C(N)=O)=C(O)[C@@]2(O)C(=O)C3=C(O)c4c(O)cccc4[C@@](C)(O)[C@H]3[C@H](O)[C@@H]12`, for which the Potency result in the test with DIV14, in the test with DIV17, in the test with ECU, in the test on FAB9, in the test with JCK and in the test with PC15 was “inactive” throughout. Further, the Potency result in the test on PC26, with PC49, in the test on SC27B and in the test on TAB113 was “inactive” each time. For the same compound, the Potency with Dd2 is 3.55 µM (active).

With `C#CC1(O)CCC2C3CCC4=CC(=O)CCC4(C)C3CCC21C` (stereo not drawn), the Potency entry with DIV14, in the test on DIV17, in the test on DIV30, in the test on Dd2, with ECU and in the test with FAB9 was “inactive” in each case. In addition, the Potency entry with GB4, in the test on HB3, with ICS, in the test on JCK, with N140 and with P93_24 was “inactive” throughout. The Potency entry in the test with P94_40, with PAD, with PC15, in the test on PC26, in the test on PC49 and with SC27B was “inactive” each time. The Potency result in the test on TAB109 and with TAB113 was “inactive” each time.

With `CCCCc1ccc(C(=O)O)nc1`, the Potency entry in the test with DIV17, in the test on DIV30, in the test on Dd2, with ECU, in the test on FAB9 and in the test on GB4 was “inactive” in each case. For the same compound, the Potency entry in the test with HB3, in the test on ICS, in the test on JCK, in the test on N140, with P93_24 and with P94_40 was “inactive” throughout. Also, the Potency entry in the test on PAD, in the test on PC15, with PC26, in the test on PC49, in the test with SC27B and in the test with TAB109 was “inactive” in each case. Besides, the Potency entry in the test on TAB113 is “inactive”.

As for `Cc1cc(O)ccc1Cl`, the Potency result in the test with DIV14, in the test on DIV17, in the test on DIV30, in the test with Dd2, with ECU and in the test with FAB9 was “inactive” throughout. In addition, the Potency entry in the test on GB4, in the test with HB3, in the test with ICS, in the test with JCK, with N140 and in the test on P93_24 was “inactive” throughout. The Potency result in the test with PAD, with PC15, in the test on PC26, with PC49, with SC27B and in the test on TAB109 was “inactive” in each case. Moreover, the Potency result in the test with TAB113 is “inactive”.

In the case of `COC(C)(C)CCCC(C)C/C=C/C(C)=C/C(=O)OC(C)C` (stereo not drawn), the Potency entry in the test with FAB9, with SC27B and in the test on TAB109 was “inactive” each time. Also, the Potency in the test on P93_24 is 8.91 µM (active).

Regarding `COC(=O)c1cncn1C(C)c1ccccc1` (stereo not drawn), the Potency entry in the test with DIV14, in the test on DIV17, in the test on DIV30, with GB4 and in the test with PC26 was “inactive” each time.

As for `O=C(O)C(Cl)Cl`, the Potency result with DIV14, with DIV17, in the test on DIV30, with Dd2, with ECU and in the test on FAB9 was “inactive” throughout. In addition, the Potency result in the test on GB4, in the test on HB3, in the test with ICS, with JCK, in the test on N140 and in the test on P93_24 was “inactive” in each case. The Potency entry in the test on P94_40, with PAD, with PC15, in the test with PC26, in the test on PC49 and with SC27B was “inactive” in each case. Further, the Potency result with TAB109 and with TAB113 was “inactive” throughout.

In the case of `CCCCCCCCCCCCCCCC[N+](C)(C)C`, the Potency is 6.75 µM (active) in the test with DIV14; 8.49 µM (active) in the test on DIV17; 8.91 µM (active) with ECU; 4.78 µM (active) in the test on GB4; 7.08 µM (active) in the test with ICS; 12.6 µM (active) in the test on SC27B. Besides, the Potency in the test on TAB113 is 8.91 µM (active). The Potency entry in the test with PC49 is “inactive”.

Regarding `C[C@]12CCC(=O)C(O)=C1CC[C@@H]1[C@H]3CCC(=O)[C@@]3(C)CC[C@@H]12`, the Potency entry in the test with DIV30, with Dd2, in the test on ECU, in the test with FAB9, with GB4 and with HB3 was “inactive” throughout. In addition, the Potency result in the test with ICS, in the test with JCK, in the test on PAD, in the test on PC15, in the test with PC26 and in the test with PC49 was “inactive” throughout.

Take `Cc1ccc(Cl)c(O)c1`: the Potency entry with DIV14, with DIV17, with DIV30, in the test with Dd2, in the test on ECU and in the test on FAB9 was “inactive” throughout. For the same compound, the Potency result in the test on GB4, in the test with HB3, in the test on ICS, in the test with JCK, in the test with N140 and in the test with P93_24 was “inactive” throughout. Also, the Potency entry with P94_40, in the test with PAD, in the test with PC15, in the test with PC26, with PC49 and in the test on SC27B was “inactive” in each case. Further, the Potency result in the test with TAB109 and in the test with TAB113 was “inactive” throughout.

For `CN1C2CCC1CC(OC(=O)c1cc(Cl)cc(Cl)c1)C2` (stereo not drawn), the Potency entry in the test with DIV30, in the test on Dd2, in the test on FAB9, in the test on GB4, with HB3 and in the test on JCK was “inactive” each time. Besides, the Potency entry in the test on N140, in the test with P93_24, with P94_40, with PAD, in the test with PC15 and with PC26 was “inactive” throughout. Also, the Potency entry in the test with PC49, with SC27B, in the test with TAB109 and in the test with TAB113 was “inactive” throughout.

For `O=C(O)COc1ccccc1`, the Potency entry with DIV14, with DIV17, with DIV30, with Dd2, in the test with ECU and in the test with FAB9 was “inactive” in each case. Moreover, the Potency entry in the test on GB4, with HB3, with ICS, in the test with JCK, in the test with N140 and in the test on P93_24 was “inactive” throughout. The Potency result in the test with P94_40, with PAD, in the test on PC15, with PC26, with PC49 and with SC27B was “inactive” throughout. Besides, the Potency result in the test with TAB109 and with TAB113 was “inactive” throughout.

As to `CCCN1CCC[C@H](c2cccc(O)c2)C1`, the Potency result in the test on DIV14, in the test on DIV30, with ECU, in the test on FAB9, in the test with HB3 and in the test on JCK was “inactive” each time. Further, the Potency entry with N140, in the test on P93_24, with P94_40, in the test on PAD, with PC15 and in the test with PC26 was “inactive” each time. For the same compound, the Potency result with PC49, in the test on SC27B, in the test on TAB109 and in the test with TAB113 was “inactive” each time.
